High-throughput results deposited in PubChem by National Center for Advancing Translational Sciences (NCATS).
An excerpt weighted towards active compounds, which were near 19% of everything screened.
TDP1 block: blocks human tyrosyl-DNA phosphodiesterase 1; 350,000 tested, 0.28% active; recombinant TDP1, AlphaScreen DNA substrate cleavage; Potency, µM (highest dose often 130 µM), actives largely listed as inhibitors; also: nearly all actives have a fitted effect of over 40% in size
Target sequence (Q9NUW8 whole entry, looked up): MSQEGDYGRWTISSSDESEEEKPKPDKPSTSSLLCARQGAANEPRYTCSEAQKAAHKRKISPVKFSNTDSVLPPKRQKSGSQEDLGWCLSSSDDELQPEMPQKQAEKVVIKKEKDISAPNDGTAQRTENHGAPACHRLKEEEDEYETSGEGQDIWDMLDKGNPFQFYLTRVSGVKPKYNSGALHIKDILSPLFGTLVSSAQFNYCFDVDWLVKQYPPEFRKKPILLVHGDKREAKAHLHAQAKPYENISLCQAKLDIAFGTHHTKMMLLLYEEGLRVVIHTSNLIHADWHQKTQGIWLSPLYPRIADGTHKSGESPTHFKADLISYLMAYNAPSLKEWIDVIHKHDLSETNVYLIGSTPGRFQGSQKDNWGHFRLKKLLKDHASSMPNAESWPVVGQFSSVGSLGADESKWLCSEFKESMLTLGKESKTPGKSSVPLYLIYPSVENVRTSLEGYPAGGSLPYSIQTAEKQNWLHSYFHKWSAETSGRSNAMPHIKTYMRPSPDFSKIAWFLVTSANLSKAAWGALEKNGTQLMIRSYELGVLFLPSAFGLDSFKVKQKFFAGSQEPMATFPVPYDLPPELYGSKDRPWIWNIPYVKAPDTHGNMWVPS
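AlphaScreen read-out: signal falls as enzyme removes the 3' tyrosine-FITC from a 5'-biotinylated DNA oligo (15 nM, 5 min, RT). Enzyme was E. coli-made recombinant Tdp1 at 1 nM, exposed to compound for 15 min beforehand; beads 10 ug/ml, 10 min.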
Giardia killer: Giardia lamblia killing; Giardia lamblia trophozoite viability; activity change, % at 7.66 µM, hits read low; 340,000 tested, 0.15% active; AID 540267; in the data active = activity change below about -80%; inconclusive = between about -30% and that limit;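 also: parasites exposed to compound for two days anaerobically before the ATP read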
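Media and compound were dispensed first, then trophozoites at 100 cells/well; plates sat 48 hrs at 37 deg C without oxygen before ATP luminescence reagent was added and read after 15-30 min at room temperature.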
IL1B secr inh: inhibitors of inflammasome signaling (IL-1 beta secretion); THP-1 LPS/ATP IL-1B secretion, AlphaLISA, 16 h; stronger effect = lower value; activity change, % at 57.5 µM; 360,000 tested, 4.7% active; in the data active = activity change below about -50%; inconclusive = mostly about -30% to -49%
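Secreted IL-1B measured by AlphaLISA bead assay after 16 h compound exposure of THP-1 cells; compounds (final up to 57.5 uM) added 1 h before LPS (250 ng/mL) and ATP (1.25 mM) stimulation; lower signal means less secretion.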
TDP1 cell noCPT: qHTS for Inhibitors of human tyrosyl-DNA phosphodiesterase 1 (TDP1): qHTS in cells in absence of CPT; 420,000 tested, 15% active; DT40 Tdp1-/- hTDP1 cells, no CPT, ATP luminescence, 48 h; Potency, µM (titrated, usually from 46.2 µM), hits mostly inhibitors; AID 686978, 2013; also: nearly all actives have a fitted effect of over 55% in size
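No-CPT arm: Tdp1-/-;hTDP1 DT40 cells (400/well) plus compounds, incubated ≥48 hr at 37 °C. Readout CellTiter-Glo luminescence.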
TDP1 cell CPT: growth inhibition of DT40 Tdp1-/-;hTDP1 cells with camptothecin (screen for TDP1 inhibitors) | chicken DT40 Tdp1-/-;hTDP1 cells + 20 nM CPT, ATP luminescence, 48 h | Potency, µM (titrated, usually from 46.2 µM), hits mostly inhibitors | 420,000 tested, 12% active; also: nearly all actives have a fitted effect of over 55% in size
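Chicken DT40 Tdp1-/- cells stably complemented with human TDP1 were seeded at 400 cells/well in medium containing 20 nM camptothecin, exposed to pin-transferred compounds, and grown at 37 °C for at least 48 hr. Viability was read as ATP luminescence.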
ELG1 DNA repair: ELG1-dependent DNA repair inhibition; HEK293T ELG1-luciferase reporter, luminescence, 16 h; DNA damage induced by 5-fluorouridine; Potency, µM (top dose mostly 46.1 µM), hits mostly inhibitors; 330,000 tested, 2.3% active; also: nearly all actives have a fitted effect of over 55% in size
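Cells (2,000 per well) received 5-fluorouridine plus test compound or DMSO and were incubated 16 hr at 37 °C, 5% CO2. Luciferase activity was read by luminescence 30 min after ONE-Glo addition; signal suppression marked inhibition of damage-induced ELG1 function.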
A number is an active result; [ ] = remark or other dose. Unless noted, calls follow the shape of the dose curve; as a rule, active = well fitted curve in the direction sought with a large enough effect; inconclusive = small, poorly fitted or top-dose-only effect, or another doubt; inactive = no such curve, though single readings can be large; an effect the other way counts as inactive or inconclusive.

For Cc1ccc(CSCc2nc3ccccc3[nH]2)cc1 the results were TDP1 block inactive, Giardia killer inactive, IL1B secr inh -98, TDP1 cell noCPT 21µM, TDP1 cell CPT 29µM and ELG1 DNA repair inconclusive.
Screening COc1ccc(-n2c(SCCC#N)nnc2-c2cc(Cl)ccc2OC)cc1Cl returned TDP1 block inactive, Giardia killer inactive, IL1B secr inh inactive, TDP1 cell noCPT 16µM, TDP1 cell CPT inconclusive and ELG1 DNA repair inactive.
COc1ccc(C(=O)N/C(=C/c2ccc(Cl)cc2)C(=O)Nc2ccc(C(=O)O)cc2)cc1 was read as TDP1 block inactive, Giardia killer inactive, IL1B secr inh inactive, TDP1 cell noCPT inactive, TDP1 cell CPT inactive and ELG1 DNA repair inactive.
Screening Cc1ccc(N(CC(=O)Nc2ccc(C)c(F)c2)S(=O)(=O)c2c(C)n[nH]c2C)cc1 returned TDP1 block inactive, TDP1 cell noCPT inconclusive and TDP1 cell CPT inactive.
Screening NC(N)=Nc1nc(CSCC/C(N)=N\S(N)(=O)=O)cs1 returned TDP1 block inactive, TDP1 cell noCPT inactive and TDP1 cell CPT inactive.
For CSc1cccc(NC(=O)C2CCN(c3ncnc4c3nc3n4CCCCC3)CC2)c1 the results were TDP1 block inactive, TDP1 cell noCPT inactive and TDP1 cell CPT inconclusive.
C=CCn1c(=O)c2ccccc2n2c(SCc3nc4ccccc4s3)nnc12 was read as TDP1 block inactive, Giardia killer inactive, IL1B secr inh inactive, TDP1 cell noCPT 16µM, TDP1 cell CPT inconclusive and ELG1 DNA repair inconclusive.
CSCCOC(=O)C1=C(C)NC(=O)CC1c1ccccc1Cl (stereo not given) was read as TDP1 block inactive, Giardia killer inactive, IL1B secr inh inactive, TDP1 cell noCPT inconclusive, TDP1 cell CPT inconclusive and ELG1 DNA repair inconclusive.
`CC(=O)NCCNc1ncnc2ccc(-c3ccc4c(c3)OCO4)cc12` gave TDP1 cell noCPT inconclusive and TDP1 cell CPT 16µM.
Screening O=C(CSc1ncnc2sccc12)NCc1ccc2c(c1)OCO2 returned TDP1 block inactive, Giardia killer inactive, IL1B secr inh inactive, TDP1 cell noCPT inactive, TDP1 cell CPT inactive and ELG1 DNA repair inactive.
`COC(=O)c1cc(C(=O)OCC(=O)N2c3ccccc3NC(=O)C2(C)C)cc([N+](=O)[O-])c1` gave TDP1 block inactive, Giardia killer inactive, IL1B secr inh inactive, TDP1 cell noCPT inactive, TDP1 cell CPT inactive and ELG1 DNA repair inactive.
For Cc1ccc2cc(CCNS(=O)(=O)c3ccc(Br)cc3)c(=O)[nH]c2c1C the results were TDP1 block inactive, Giardia killer inactive, IL1B secr inh inactive, TDP1 cell noCPT 23.1µM, TDP1 cell CPT inconclusive and ELG1 DNA repair inconclusive.
`COC(=O)Cn1c(C)c(/C=C/c2cc[n+](C)cc2)c2ccccc21` gave Giardia killer inactive, IL1B secr inh inactive, TDP1 cell noCPT 16µM, TDP1 cell CPT inconclusive and ELG1 DNA repair inactive.
`O=S(=O)(Nc1cccc(C(F)(F)F)c1)c1ccc(-c2cnc(C3CC3)o2)cc1` gave TDP1 block inactive, TDP1 cell noCPT 2.6µM and TDP1 cell CPT 3.7µM.
For CCc1nc2c(OCc3ccccc3C)cccn2c1N(C)C(=O)c1ccco1 the results were IL1B secr inh inactive, TDP1 cell noCPT inconclusive and TDP1 cell CPT inconclusive.
`Cc1ccc(-n2nc3c(=O)n(C(C)C(=O)NCCCc4ccccc4)nc(C)c3c2C)cc1` (stereo not given) gave TDP1 block inactive, Giardia killer inactive, IL1B secr inh inactive, TDP1 cell noCPT 9.2µM, TDP1 cell CPT 16µM and ELG1 DNA repair inconclusive.
COC(=O)c1cc(NC(=O)c2cc(-c3ccc(Cl)cc3)oc2C(F)(F)F)ccc1N1CCOCC1 was read as TDP1 block inactive, Giardia killer inactive, IL1B secr inh inconclusive, TDP1 cell noCPT 18.4µM, TDP1 cell CPT inconclusive and ELG1 DNA repair inactive.
O=C(NCc1ccccc1)c1ccc(-c2ccc(F)c(F)c2)c2ccoc12 was read as IL1B secr inh -72.4, TDP1 cell noCPT inconclusive and TDP1 cell CPT inconclusive.
COc1cc(CNC2CCCC2)cc(Cl)c1OCc1ccccc1F was read as TDP1 block inactive, Giardia killer inactive, IL1B secr inh -76.3, TDP1 cell noCPT 13µM, TDP1 cell CPT 16.4µM and ELG1 DNA repair inactive.
For O=C(CC1Sc2ccccc2NC1=O)NCc1ccccc1 (stereo not given) the results were TDP1 block inactive, Giardia killer inactive, IL1B secr inh inactive, TDP1 cell noCPT inactive, TDP1 cell CPT inactive and ELG1 DNA repair inactive.
`COc1cc(OC)cc(C(=O)N[C@H](C(=O)OCC(=O)Nc2sccc2C#N)C(C)C)c1` gave TDP1 block inactive, Giardia killer inactive, IL1B secr inh inactive, TDP1 cell noCPT inactive, TDP1 cell CPT inactive and ELG1 DNA repair inactive.
`COc1ccc(C2c3ccc4ccccc4c3Oc3ncn(CCN(C)C)c(=N)c32)cc1` (stereo not given) gave Giardia killer inactive, IL1B secr inh -98, TDP1 cell noCPT 21µM, TDP1 cell CPT inconclusive and ELG1 DNA repair inactive.
For CC(Sc1ncnc2c1cnn2-c1ccccc1)C(=O)NCC1CCCO1 (stereo not given) the results were TDP1 block inactive, Giardia killer inactive, IL1B secr inh inactive, TDP1 cell noCPT inactive, TDP1 cell CPT inactive and ELG1 DNA repair inactive.
COc1ccc2[nH]cc(CCNc3ncnc4ccc(-c5cccnc5)cc34)c2c1 was read as TDP1 cell noCPT 23µM and TDP1 cell CPT 15µM.
For Cc1cc(Br)ccc1NC(=O)CN(C)C(=O)C1CSC2(C)CCC(=O)N12 (stereo not given) the results were TDP1 block inactive, Giardia killer inactive, IL1B secr inh inactive, TDP1 cell noCPT inactive, TDP1 cell CPT inactive and ELG1 DNA repair inactive.
`O=C(CCC1CCCC1)N1CCc2c([nH]c3ccccc23)C1c1ccc(Cl)cc1` (stereo not given) gave TDP1 block inactive, TDP1 cell noCPT inconclusive and TDP1 cell CPT inconclusive.
CC(C)(C)c1ccc(C(=O)N2CCN(c3nc4ccccc4o3)CC2)cc1 was read as TDP1 block inactive, Giardia killer inactive, IL1B secr inh inactive, TDP1 cell noCPT 6.51µM, TDP1 cell CPT 9.2µM and ELG1 DNA repair inconclusive.
`CC(=O)c1ccc(S(=O)(=O)N2CCc3ccccc3C2)cc1` gave Giardia killer inactive, IL1B secr inh inactive, TDP1 cell noCPT inconclusive, TDP1 cell CPT inactive and ELG1 DNA repair inactive.
Cc1c(O)ccc(/C(Cc2ccc3ccccc3n2)=N\N)c1O was read as TDP1 block inactive, Giardia killer inactive, IL1B secr inh inactive, TDP1 cell noCPT 10.3µM, TDP1 cell CPT 7.31µM and ELG1 DNA repair inconclusive.
`COc1ccccc1C(=O)NCCC(=O)Nc1ccc(OC(F)(F)F)cc1` gave TDP1 block inactive[0.0935 µM], Giardia killer inactive, IL1B secr inh inactive, TDP1 cell noCPT inconclusive, TDP1 cell CPT inactive and ELG1 DNA repair inactive.
Screening CCc1ccccc1NC(=O)N1CCc2ccccc21 returned TDP1 block inactive, Giardia killer inactive, IL1B secr inh inactive, TDP1 cell noCPT inconclusive, TDP1 cell CPT 23µM and ELG1 DNA repair inactive.
